Test results reported in PubChem BioAssay.

Assay: small-molecule microarray binders of probe aEGFR, primary screen, biochemical, biotinylated probe, 635/667 nm fluorescence (AID 1097);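 also: probe is a biotinylated anti-EGFR antibody binding compounds printed on slides; score combines fluorescence near 667 nm and signal to noise of each spot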
Settings: higher = more signal
`C=CCC(OC(C)=O)[C@@H]1[C@@H](N(Cc2ccc(-c3ccccc3)cc2)C(=O)c2ccc(-c3ccccc3)cc2)c2cc(OCCCO)ccc2N1C(=O)c1ccc2ccccc2c1` (some centres undefined) gave a composite z-score of -0.0531. Compound `CCOC(=O)C[C@H]1[C@H](OC(=O)c2cc3ccccc3oc2=O)[C@@H](NC(=O)c2ccc3ccccc3n2)c2cc(OCCCO)ccc2N1C(=O)Cc1ccc(OC)cc1` has a composite z-score of 0.104. Compound `Cc1ccc(S[C@]2(C(=O)NCC(F)(F)F)CC(=O)N(Cc3cc(C(F)(F)F)cc(C(F)(F)F)c3)[C@@H]2c2ccc(CO)cc2)cc1` has a composite z-score of -0.181. `COC(=O)[C@@]1(Cc2ccc(OC)cc2)[C@H]2c3cc(C(=O)N4CCCC4)n(CCc4c[nH]c5ccc(O)cc45)c3C[C@H]2CN1C(=O)c1ccccc1` showed a composite z-score of 0.262. Work on `NC(=O)[C@@]1(Cc2ccccc2)COC(c2ccc(OCCCO)cc2)=N1` yielded a composite z-score of -0.136. In the case of `COCCOC(=O)N1C(=O)[C@@]2(c3cc(C#CCCO)ccc31)[C@H](C(=O)Nc1nc3ccccc3s1)[C@H]1C(=O)O[C@H](c3ccccc3)[C@H](c3ccccc3)N1[C@@H]2c1ccc(O)cc1`, the composite z-score is reported as 0.152. Work on `COc1ccc([Si](C)(C)[C@@H]2[C@@H](CCO)O[C@]3(C(=O)N(Cc4ccccc4)c4ccc(N5CCOC5=O)cc43)[C@H]2C)cc1` yielded a composite z-score of -0.14. Compound `C=C(/C(=C/C[C@H](OC(C)=O)c1ccc(CO)o1)c1cnc2ccccc2c1)C(C)C` has a composite z-score of -0.0172. In the case of `COC(=O)[C@@]1(Cc2ccccc2)[C@H]2c3cc(C(=O)N4CCCC4)n(CCc4ccccn4)c3C[C@H]2CN1C(=O)c1ccccc1`, the composite z-score is reported as 0.338. `COCC(=C=CC[C@H](O)c1ccc(OCCO)cc1)CCO` gave a composite z-score of 0.0882. `CCOC(=O)C1=C[C@@H](C(C)(C)C)N(S(=O)(=O)c2ccc(C)cc2)[C@H]1c1cccc2ccccc12` showed a composite z-score of -0.0828. In the case of `C=CC[C@@]1(C(=O)NCCCOC)N=C(c2ccc(OCCCO)cc2)O[C@@H]1c1ccccc1`, the composite z-score is reported as 0.0353. With `[N-]=[N+]=Nc1ccccc1C[C@]1(C(=O)NCCN2CCOCC2)COC(c2ccc(OCCCO)cc2)=N1` the composite z-score was 0.0433. Compound `Cc1ccc(F)cc1S(=O)(=O)N[C@@H]1CCN(Cc2ccc(Br)cc2)C1` has a composite z-score of -0.0455. Compound `OCCCC1=CC(c2ccc(CN3CCCC3)cc2)N(Cc2cc3c(cc2Br)OCO3)CC1` (centres undefined) has a composite z-score of 0.0617. In the case of `COC(=O)C1=CC(CCCO)=CC(c2ccc(CN3CCCC3)cc2)N(Cc2cccc(OC(F)(F)F)c2)C=C1C(=O)OC` (centres undefined), the composite z-score is reported as -0.0418. Work on `CC(CO)N1C(=O)[C@@H]2[C@H]3C(=O)OCC=C[C@H]3OC23C=CCN(Cn2nnc4ccccc42)C(=O)[C@@H]13` (some centres undefined) yielded a composite z-score of -0.292. `CC(C)NC(=O)[C@@]1(c2ccc([N+](=O)[O-])cc2)CC(=O)N(C2CCCCC2)[C@@H]1c1ccc(CO)cc1` showed a composite z-score of -0.296. `O=C1CS(=O)(=O)C(c2cccc([N+](=O)[O-])c2)N1c1ccccc1` (centres undefined) showed a composite z-score of 0.583. For `NC(=O)NCC#Cc1ccc2c(c1)[C@]1(C(=O)N2)[C@H](c2ccccc2OCCO)N2[C@H](c3ccccc3)[C@H](c3ccccc3)OC(=O)[C@H]2[C@@H]1C(=O)NC[C@H](O)c1ccccc1`, the composite z-score was -0.162. Work on `CCCC[C@@H](O)C1=C(COc2ccccc2)C[C@H]2C(=O)N(Cc3ccccc3)C(=O)[C@H]2[C@H]1CO` yielded a composite z-score of -0.0828. With `COC(=O)[C@@]1(Cc2ccc(F)cc2)[C@H]2c3cc(C(=O)N(C)C)n(Cc4ccc(OC(F)(F)F)cc4)c3C[C@H]2CN1C(=O)c1ccccc1` the composite z-score was 0.114. Work on `COCCOC(=O)N1C(=O)[C@@]2(c3cc(C#CC4=CCCCC4)ccc31)[C@H](c1ccccc1OCCO)N1[C@H](c3ccccc3)[C@H](c3ccccc3)OC(=O)[C@H]1[C@@H]2C(=O)N1CCN(c2ncccn2)CC1` yielded a composite z-score of -0.067. `O=C1OCCC=C[C@H]2OC34C=CCN(c5ccc6ccccc6c5)C(=O)[C@H]3N(CCCO)C(=O)[C@@H]4C12` (some centres undefined) gave a composite z-score of -0.295. `CCCC=C(CCC)[C@@H](NS(=O)(=O)CC12CCC(CC1=O)C2(C)C)c1ccc(C(=O)OC)cc1` (some centres undefined) gave a composite z-score of 0.471. For `CC(C)[Si](C#C[Si](C(C)C)(C(C)C)C(C)C)(O[C@H](c1ccccc1)c1cn(Cc2ccccc2)nn1)C(C)C`, the composite z-score was 0.0129. For `C[N+](C)(C)CCCC[C@@H]1NC(=O)[C@@H]2C[C@H](C(=O)NCCCCCCN)[C@H](c3cccc(OCCO)c3)N2C1=O`, the composite z-score was 0.617. Compound `COC(=O)[C@@H]1N=C(c2ccc(OCCCO)cc2)O[C@@H]1C` has a composite z-score of -0.0465. `Cc1ccc(N2C(=O)c3ccccc3[C@@H](C(=O)NCCCN(C)C)[C@@H]2c2ccc(CO)cc2)nc1` gave a composite z-score of 0.576.
